According to PubChem BioAssay (NCI):
About 83,000 compounds went through this panel and 20% of them were active in at least one assay; those are over-represented in the sample as a whole.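 Step 1: grow cells in 96-well plates. Step 2: add test compound at a single concentration. Step 3: incubate 48 h. Step 4: record percent growth.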 Unmarked numbers belong to inactive results. Active and inactive are the calls of the source. Rule for the calls: active = growth percent below 10; inactive = the rest.

Columns and labels:
Experiment in all cases: NCI-60 one-dose screen, 48 h (100 = growth as untreated, 0 = no growth, -100 = all killed)
Conditions in all cases: 10 µM unless noted
T-47D breast = test system: T-47D breast
BT-549 breast = test system: BT-549 breast
MDA-MB-435 melanoma = test system: MDA-MB-435 melanoma
SW-620 colon = test system: SW-620 colon
MCF7 breast = test system: MCF7 breast
HCT-116 colon = test system: HCT-116 colon
HCC-2998 colon = test system: HCC-2998 colon
KM12 colon = test system: KM12 colon

Row | SMILES | growth (T-47D breast) | growth (BT-549 breast) | growth (MDA-MB-435 melanoma) | growth (SW-620 colon) | growth (MCF7 breast) | growth (HCT-116 colon) | growth (HCC-2998 colon) | growth (KM12 colon)
1 | CCN1CCN(c2nc(NNC(=O)Cc3ccccc3)nc(N3CCN(C(c4ccccc4)c4ccccc4)CC3)n2)CC1 | 29.9% | 88.1% | -33.7% (active) | 16.5% | 33.9% | 28.3% | 38.5% | 59%
2 | CCCCCCCCN(CCO)CCCCCCCC | 97.6% | 106% | 108% | 101% | 93.5% | 104% | 114% | 110%
3 | CC1Cc2ccccc2N1C(=O)c1ccc(C(=O)c2ccccc2)cc1 (stereo not given) | 91.4% | 84% | 89.1% | 95.1% | 103% | 81.1% | 127% | 101%
4 | O=Cc1ncc(-c2ccc(C(F)(F)F)cc2)c(NC2CCCCCC2)n1 | -19% [100 µM] (active) | -93.4% [100 µM] (active) | -88.1% [100 µM] (active) | -44.4% [100 µM] (active) | -86.3% [100 µM] (active) | -94.3% [100 µM] (active) | -74.4% [100 µM] (active) | -87.6% [100 µM] (active)
5 | Cc1cc2ccccn2c1C(=O)c1ccc(C(=O)c2ccccc2)cc1 | 77.3% | 92.5% | 91.3% | 84.2% | 96.5% | 88.7% | 83.8% | 113%
6 | CCOC(CNCc1cc(C)c2[nH]c3ccccc3c2c1C)OCC | 84.9% | 76.4% | 92.3% | 95.1% | 81.3% | 53.5% | 45.1% | 94.4%
7 | Cc1ccccc1NC(=O)N/C(N)=N/c1nc2ccccc2s1 | 61.1% | -2.9% (active) | -11.4% (active) | 25.8% | 19% | 10.2% | 17.2% | 14.9%
8 | C[C@H]1O[C@@H](O[C@H]2[C@@H](O)C[C@H](O[C@H]3[C@@H](O)C[C@H](O[C@H]4CC[C@]5(C)C6C[C@@H](O)[C@]7(C)[C@@H](C8=CC(=O)OC8)CC[C@]7(O)C6CC[C@@H]5C4)O[C@@H]3C)O[C@@H]2C)C[C@H](O)[C@@H]1O (stereo not given in full) | -49.1% (active) | -89.6% (active) | -100% (active) | -97.9% (active) | -26.5% (active) | -88.7% (active) | -79.1% (active) | -100% (active)
9 | C[C@@H]1CN(c2nc3c(cc2F)c(=O)c(C(=O)O)cn3C(C)(C)C)C[C@H](C)N1 | 95.5% | 107% | 107% | 100% | 113% | 92.2% | 98.1% | 98.5%
10 | CC1CN(/N=C/c2ccc([N+](=O)[O-])o2)C(=N)O1 (stereo not given) | 117% | 117% | 100% | 98.2% | 84.8% | 95.6% | 98.3% | 91.7%
11 | C=C1CCC2C(C)(COC(=O)CC)C(OC(=O)CC)CCC2(C)C1C/C=C1/C(=O)OCC1OC(=O)CC (stereo not given) | -51.9% (active) | 83.6% | 2.16% (active) | -62.2% (active) | -35.1% (active) | -100% (active) | -65.8% (active) | 3.97% (active)
12 | N#Cc1c(-c2ccccc2)cc(-c2ccccc2)n(CCCC(=O)O)c1=O | 89.1% | 83.6% | 104% | 105% | 60% | 93% | 103% | 103%
13 | Nc1ccc(Oc2c(F)c(F)c(Oc3ccc(N)cc3)c(F)c2F)cc1 | 91.8% | 108% | 104% | 102% | 129% | 81.5% | 73.1% | 110%
14 | c1ccc(-c2nc(Nc3nccnn3)c3ccccc3n2)cc1 | 83.4% | 99.1% | 101% | 97.9% | 75% | 100% | 106% | 97.8%
15 | C[C@H]1O[C@@H](O[C@H]2[C@@H](O)C[C@H](O[C@H]3[C@@H](O)C[C@H](O[C@H]4CC[C@]5(C)C6CC[C@]7(C)[C@@H](C8=CC(=O)OC8)CC[C@]7(O)C6CC[C@@H]5C4)O[C@@H]3C)O[C@@H]2C)C[C@H](O)[C@@H]1O (stereo not given in full) | -44.5% (active) | -92.5% (active) | -100% (active) | -100% (active) | -41.2% (active) | -96.7% (active) | -90.8% (active) | -100% (active)
16 | CCc1nn2c(-c3ccc(Cl)cc3C)c(-c3cc(OC)c(OC)c(OC)c3)nc2s1 | 58.8% | 101% | 81.3% | 82.5% | 50.7% | 60.5% | 86.3% | 89%
17 | Cc1ccc(-c2csc(N)n2)cc1 | 92.9% | 93% | 106% | 105% | 106% | 99.9% | 98.7% | 106%
18 | COc1ccc(-c2c3c(N)nc(-c4ccncc4)nc3nc3c2c(C)nn3-c2ccccc2)cc1 | 75.2% | 87.1% | 54% | 34.4% | 47.7% | 15.6% | 102% | 62.9%
19 | CN1CCN(c2nc3scc(-c4ccccc4)c3c(=O)[nH]2)CC1 | 104% | 104% | 99.7% | 95.4% | 92.5% | 91.9% | 99.5% | 94.1%
20 | Cc1cc2c(cc1C)[n+](Cc1ccc3ccccc3n1)cn2Cc1ccc2ccccc2n1 | -1.32% (active) | -45.9% (active) | -24.5% (active) | 9.34% (active) | 7.12% (active) | -0.984% (active) | 3.84% (active) | -7.23% (active)
21 | Cc1ccc2nc(-c3ccc(N(C)C)c(Br)c3)cn2c1 | 109% | 71.4% | 63.4% | 100% | 76.8% | 33% | 100% | 95.4%
22 | O=[N+]([O-])c1ccc2[nH]cc(-c3c4ccccc4cc4[nH]c5ccc([N+](=O)[O-])cc5c34)c2c1 | -10.2% (active) | 19.2% | -11.6% (active) | 28% | 8.11% (active) | 9.37% (active) | 57.6% | 5.55% (active)
23 | N[C@H](CS)C(=O)O | 103% | 98.3% | 104% | 106% | 87.9% | 112% | 112% | 109%
24 | CC(=O)Nc1c(Cl)cc2c(c1Cl)Cc1ccccc1-2 | 89.5% | 98.8% | 122% | 103% | 91.1% | 99.1% | 107% | 97.2%
25 | COc1ccc2c3c(ccc2c1)C(=O)/C(=C\O)CC3 | 80.8% | 105% | 111% | 105% | 102% | 88.1% | 104% | 99.5%
26 | Cc1ccc(/C=C/C(=O)c2ccc(F)cc2)s1 | 62.9% | 76.7% | 52.1% | 30.4% | 35.9% | 25.8% | 88% | 67.3%
27 | Cc1ccc(-c2cc(-c3ccccc3)n(-c3ccccc3)n2)cc1 | 74.6% | 101% | 89% | 99.9% | 97.5% | 29.9% | 99.1% | 106%
28 | CSc1nc2nc3c(c(-c4ccc(C)cc4)c2c(=O)[nH]1)CN(C)C/C3=C\c1ccc(C)cc1 | 103% | 114% | 91.8% | 103% | 87% | 101% | 96.5% | 101%
29 | COc1ccc(N2CCN(CC(=O)N3CCN(c4nnc(-c5ccccc5)c(-c5ccccc5)n4)CC3)CC2)cc1 | 20.1% | 47.8% | 45.2% | 54.6% | 36.4% | 29.5% | 62.4% | 37.2%
30 | COc1ccc2c(c1)C(=Nc1cc(OC)c(OC)c(OC)c1)C(=O)N2 | 98.7% | 99% | 118% | 102% | 105% | 51% | 125% | 105%
